In PubChem BioAssay:

test system: Rat fibroblasts (CREF); experiment: Peg3 promoter luciferase inhibitors, potency, dose response, cell-based, HeLa, CREF/GAPDH counter-screen panel (AID 624167); details: CREF/GAPDH counter-screens; run 1, dose range 1, at 100 µM (top of the series); in the data active = activity above about 50%; inactive = the rest

With `CC1=CC2/C=C(\C)CCC(O)C(O)/C=C/C(=O)C23C(=O)NC(CC(C)C)C3C1C` (stereo unspecified) as the compound, how does the inhibition read?
Its inhibition is 100%.

With `C=Cc1cc(OC)c2c(c1)c(=O)oc1c2cc(OC)c2c(O)ccc(C3OC(C)C(O)C(C)(O)C3O)c21` (stereo unspecified) as the compound, how does the inhibition read?
Its inhibition is 25.3%.

With `COc1cc2nc(CN3CC=C(c4ccccc4)CC3)[nH]c(=O)c2cc1OC` as the compound, how does the inhibition read?
Its inhibition is 38.6%.

Which inhibition does the source give for `CC(=O)OC1(C)CC(C)C(=O)C(C(O)CC2CC(=O)NC(=O)C2)C1` (stereo unspecified) here?
The inhibition was 61.8%.

For `CCC1(OC(=O)CN)C(=O)OCc2c1cc1n(c2=O)Cc2cc3ccccc3nc2-1` (stereo unspecified), which inhibition is on record?
Its inhibition is 65.4%.

For `CCOC(=O)c1c(-n2c(C)cc(C=C3C(=O)NC(=S)NC3=O)c2C)sc2c1CCCC2`, which inhibition is on record?
Its inhibition is 95.9%.

For `CC(=O)OC1CC[C@]2(C#N)[C@H]3CC[C@]4(C)[C@H](C5C=CC(=O)O5)CCC4(O)C3CCC2(O)C1` (stereo partly specified), which inhibition is on record?
The inhibition was -10.8%.

For `COC(COC(N)=O)C1=C(N2CC2)C(=O)C(C)=C(N2CC2)C1=O` (stereo unspecified), which inhibition is on record?
Its inhibition is 100%.

Which inhibition does the source give for `C[C@@H]1C[C@@H]([C@H](O)CC2CC(=O)NC(=O)C2)C(=O)[C@@H](C)C1` here?
The inhibition was 62.3%.

Which inhibition does the source give for `CCC(c1nnnn1-c1ccc2c(c1)OCCO2)N1CCC(n2c(=O)[nH]c3ccccc32)CC1` (stereo unspecified) here?
The inhibition was 76.5%.

For `CCN(CCCl)c1cc(CN(C)C)cc(NC(=O)c2ccc(C(=O)Nc3cc(CN(C)C)cc(N(CC)CCCl)c3)cc2)c1`, which inhibition is on record?
Its inhibition is 99.6%.

test system: Rat fibroblasts (CREF); experiment: as above; details: CREF/GAPDH counter-screens; run 2, dose range 1, at 100 µM (top of the series)

With `CC1=CC2/C=C(\C)CCC(O)C(O)/C=C/C(=O)C23C(=O)NC(CC(C)C)C3C1C` (stereo unspecified) as the compound, how does the inhibition read?
The inhibition was 100%.

With `C=Cc1cc(OC)c2c(c1)c(=O)oc1c2cc(OC)c2c(O)ccc(C3OC(C)C(O)C(C)(O)C3O)c21` (stereo unspecified) as the compound, how does the inhibition read?
The inhibition was 31.8%.

With `COc1cc2nc(CN3CC=C(c4ccccc4)CC3)[nH]c(=O)c2cc1OC` as the compound, how does the inhibition read?
The inhibition was 26.4%.

With `CC(=O)OC1(C)CC(C)C(=O)C(C(O)CC2CC(=O)NC(=O)C2)C1` (stereo unspecified) as the compound, how does the inhibition read?
The inhibition was 56.4%.

For `CCC1(OC(=O)CN)C(=O)OCc2c1cc1n(c2=O)Cc2cc3ccccc3nc2-1` (stereo unspecified), which inhibition is on record?
The inhibition was 72%.

With `CCOC(=O)c1c(-n2c(C)cc(C=C3C(=O)NC(=S)NC3=O)c2C)sc2c1CCCC2` as the compound, how does the inhibition read?
Its inhibition is 97.3%.

With `CC(=O)OC1CC[C@]2(C#N)[C@H]3CC[C@]4(C)[C@H](C5C=CC(=O)O5)CCC4(O)C3CCC2(O)C1` (stereo partly specified) as the compound, how does the inhibition read?
The inhibition was 7.93%.

With `COC(COC(N)=O)C1=C(N2CC2)C(=O)C(C)=C(N2CC2)C1=O` (stereo unspecified) as the compound, how does the inhibition read?
Its inhibition is 98.7%.

Which inhibition does the source give for `C[C@@H]1C[C@@H]([C@H](O)CC2CC(=O)NC(=O)C2)C(=O)[C@@H](C)C1` here?
The inhibition was 58.2%.

For `CCC(c1nnnn1-c1ccc2c(c1)OCCO2)N1CCC(n2c(=O)[nH]c3ccccc32)CC1` (stereo unspecified), which inhibition is on record?
Its inhibition is 63.2%.

For `CCN(CCCl)c1cc(CN(C)C)cc(NC(=O)c2ccc(C(=O)Nc3cc(CN(C)C)cc(N(CC)CCCl)c3)cc2)c1`, which inhibition is on record?
Its inhibition is 97.7%.

test system: not listed separately; experiment: inhibitors of PAF-induced NFkB signaling in CF airway cells, dose response, cell-based, uHTS hits, panel, cytotoxicity readout (AID 624344); details: CF bronchial epithelial cells, PAF-induced NFkB reporter inhibition, with PAF, run 1; at 79 µM (top of the series)

Which inhibition does the source give for `CC(=O)c1c(C)n(C2CCCCC2)c2ccc(O)cc12` here?
Its inhibition is 95.6%.

With `CC(=O)OC1(C)CC(C)C(=O)C(C(O)CC2CC(=O)NC(=O)C2)C1` (stereo unspecified) as the compound, how does the inhibition read?
The inhibition was 117%.

Which inhibition does the source give for `C[C@H]1CCCC(=O)CCC/C=C/c2cc(O)cc(O)c2C(=O)O1` here?
The inhibition was 102%.

For `COc1cc2c(c(OC)c1O)-c1ccc(OC)c(=O)cc1C(NC(=O)C(F)(F)F)CC2` (stereo unspecified), which inhibition is on record?
Its inhibition is -39.2%.

For `CCCCn1nnnc1C(CCc1ccccc1)N1CCC(n2c(=O)[nH]c3ccccc32)CC1` (stereo unspecified), which inhibition is on record?
The inhibition was 89.5%.

Which inhibition does the source give for `C[C@@H]1C[C@@H]([C@H](O)CC2CC(=O)NC(=O)C2)C(=O)[C@@H](C)C1` here?
Its inhibition is 106%.

test system: not listed separately; experiment: as above; details: CF bronchial epithelial cells, PAF-induced NFkB reporter inhibition, with PAF, run 2; at 79 µM (top of the series)

Which inhibition does the source give for `CC(=O)c1c(C)n(C2CCCCC2)c2ccc(O)cc12` here?
The inhibition was 102%.

With `CC(=O)OC1(C)CC(C)C(=O)C(C(O)CC2CC(=O)NC(=O)C2)C1` (stereo unspecified) as the compound, how does the inhibition read?
The inhibition was 108%.

Which inhibition does the source give for `C[C@H]1CCCC(=O)CCC/C=C/c2cc(O)cc(O)c2C(=O)O1` here?
The inhibition was 114%.

Which inhibition does the source give for `COc1cc2c(c(OC)c1O)-c1ccc(OC)c(=O)cc1C(NC(=O)C(F)(F)F)CC2` (stereo unspecified) here?
Its inhibition is 24.5%.

Which inhibition does the source give for `CCCCn1nnnc1C(CCc1ccccc1)N1CCC(n2c(=O)[nH]c3ccccc32)CC1` (stereo unspecified) here?
The inhibition was 93%.

For `C[C@@H]1C[C@@H]([C@H](O)CC2CC(=O)NC(=O)C2)C(=O)[C@@H](C)C1`, which inhibition is on record?
The inhibition was 116%.

molecular target: Tumor necrosis factor receptor superfamily member 10B (Homo sapiens) (UniProt O14763); experiment: caspase-8 TRAIL sensitization, hit retest, confirmation, cell-based, NB7+caspase-8, with/without TRAIL, luminescence panel (AID 651596); details: NB7 neuroblastoma + caspase-8, TRAIL sensitization, luminescence viability, with TRAIL, mean of runs, at 10 µM, stronger effect = higher value
Sequence (O14763 whole entry, looked up): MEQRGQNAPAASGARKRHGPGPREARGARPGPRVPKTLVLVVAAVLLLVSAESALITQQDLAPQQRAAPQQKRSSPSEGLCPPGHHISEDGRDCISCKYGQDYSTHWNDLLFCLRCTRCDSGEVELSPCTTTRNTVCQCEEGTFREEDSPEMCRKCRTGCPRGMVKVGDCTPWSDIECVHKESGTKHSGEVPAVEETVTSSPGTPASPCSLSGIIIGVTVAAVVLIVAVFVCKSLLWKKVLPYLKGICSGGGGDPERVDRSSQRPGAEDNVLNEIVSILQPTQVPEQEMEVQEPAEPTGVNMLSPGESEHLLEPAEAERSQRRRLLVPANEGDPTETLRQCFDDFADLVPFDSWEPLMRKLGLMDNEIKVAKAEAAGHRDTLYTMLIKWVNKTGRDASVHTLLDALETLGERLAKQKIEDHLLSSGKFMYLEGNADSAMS

Which activity does the source give for `CC1=CC2/C=C(\C)CCC(O)C(O)/C=C/C(=O)C23C(=O)NC(CC(C)C)C3C1C` (stereo unspecified) here?
Its activity is 95.3%.

For `CCN(CC)C(=O)c1ccc(NC(=O)Nc2ccccc2F)cc1`, which activity is on record?
The activity was 69.6%.

With `C[C@@H]1O[C@@H](O[C@@H]2C=C3CCC4C(CC[C@]5(C)[C@@H](c6ccc(=O)oc6)CC[C@]45O)[C@@]3(C)CC2)[C@H](O)[C@H](O)[C@H]1O` (stereo partly specified) as the compound, how does the activity read?
Its activity is 82.2%.

Which activity does the source give for `Cc1ccccc1CN1Cc2cnnn2-c2ccccc2C1C#N` (stereo unspecified) here?
Its activity is 37.7%.

For `CC1=CC2OC3CC4OC(=O)C=CC=CC(C(C)O)OCC(O)C(C)CC(=O)OCC2(CC1O)C4(C)C31CO1` (stereo unspecified), which activity is on record?
Its activity is 92.3%.

For `CC(=O)OC(C)(C)/C=C/C(=O)C(C)(O)C1[C@H](O)C[C@@]2(C)C3CC=C4C(CC[C@@H](O)C4(C)C)[C@]3(CO)C(=O)C[C@]12C` (stereo partly specified), which activity is on record?
The activity was 43.7%.

test system: not listed separately; experiment: as above; details: NB7 neuroblastoma + caspase-8, without TRAIL, luminescence viability, without TRAIL, mean of runs, at 10 µM

Which activity does the source give for `CC1=CC2/C=C(\C)CCC(O)C(O)/C=C/C(=O)C23C(=O)NC(CC(C)C)C3C1C` (stereo unspecified) here?
The activity was 97.8%.

For `CCN(CC)C(=O)c1ccc(NC(=O)Nc2ccccc2F)cc1`, which activity is on record?
Its activity is 63.9%.

For `C[C@@H]1O[C@@H](O[C@@H]2C=C3CCC4C(CC[C@]5(C)[C@@H](c6ccc(=O)oc6)CC[C@]45O)[C@@]3(C)CC2)[C@H](O)[C@H](O)[C@H]1O` (stereo partly specified), which activity is on record?
Its activity is 91.8%.

With `Cc1ccccc1CN1Cc2cnnn2-c2ccccc2C1C#N` (stereo unspecified) as the compound, how does the activity read?
The activity was 78.2%.

For `CC1=CC2OC3CC4OC(=O)C=CC=CC(C(C)O)OCC(O)C(C)CC(=O)OCC2(CC1O)C4(C)C31CO1` (stereo unspecified), which activity is on record?
Its activity is 97.7%.

Which activity does the source give for `CC(=O)OC(C)(C)/C=C/C(=O)C(C)(O)C1[C@H](O)C[C@@]2(C)C3CC=C4C(CC[C@@H](O)C4(C)C)[C@]3(CO)C(=O)C[C@]12C` (stereo partly specified) here?
The activity was 71.7%.
